Among the test systems are DU-145 prostate; K-562 leukemia; MALME-3M melanoma; MDA-MB-231 breast; RXF 393 renal; SF-268 CNS; SF-295 CNS; SF-539 CNS; UACC-257 melanoma; M14 melanoma; HCT-15 colon; HT29 colon; SNB-75 CNS; SNB-19 CNS; U251 CNS; SK-MEL-5 melanoma; UACC-62 melanoma; LOX IMVI melanoma; SK-MEL-28 melanoma; PC-3 prostate.
Common to all, as to experiment: NCI-60 one-dose screen, 48 h (100 = growth as untreated, 0 = no growth, -100 = all killed)
Holding throughout (conditions): 10 µM unless noted

About 83,000 compounds went through this panel and 20% of them were active in at least one assay; those are over-represented in the sample as a whole.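 Single-concentration screen, 48 h exposure, 96-well plates. Endpoint: percent growth. Below 10 = active.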 Unmarked numbers belong to inactive results. The source made the active and inactive calls.

As for `CS(=O)(=O)c1nnc(-c2ccccc2)s1`, the growth in the test on DU-145 prostate was 88%; in the test with K-562 leukemia, 78.4%; in the test with MALME-3M melanoma, 88.1%; in the test on MDA-MB-231 breast, 101%; in the test with RXF 393 renal, 110%; in the test with SF-268 CNS it was 94.8%. Moreover, the growth in the test on SF-295 CNS was 106%; in the test on SF-539 CNS, 106%; with UACC-257 melanoma, 91%; in the test with M14 melanoma, 74%; in the test with HCT-15 colon it was 71.4%; in the test on HT29 colon, 82.2%. Also, the growth in the test with SNB-75 CNS was 103%; in the test on SNB-19 CNS, 107%; with U251 CNS, 106%; in the test with SK-MEL-5 melanoma, 99.4%; in the test with UACC-62 melanoma it was 82.7%; with LOX IMVI melanoma, 71.2%. The growth with SK-MEL-28 melanoma is 97.3%.
For the compound `COc1cc2c(cc1OCCCCN1CCN(C(=S)SCCC(C#N)(c3ccccc3)c3ccccc3)CC1)N=C[C@@H]1CCCN1C2=O`, the growth in the test with DU-145 prostate is -96.7% (active); in the test on K-562 leukemia it was -34.3% (active); in the test with MALME-3M melanoma, -79.4% (active); with MDA-MB-231 breast it was -23.7% (active); in the test on RXF 393 renal, -83.7% (active); in the test on SF-268 CNS, -69.9% (active). Further, the growth with SF-295 CNS is -8.56% (active); with SF-539 CNS, -91.3% (active); with UACC-257 melanoma, -11.1% (active); in the test on M14 melanoma, -29.5% (active); with HCT-15 colon it was -55.5% (active); in the test on HT29 colon, -65.6% (active). The growth with SNB-75 CNS was -82.3% (active); in the test on SNB-19 CNS, -14.5% (active); with U251 CNS, -81.9% (active); in the test with SK-MEL-5 melanoma it was -98.3% (active); in the test with UACC-62 melanoma, -22.7% (active); in the test on LOX IMVI melanoma it was -83.2% (active). Also, the growth in the test on SK-MEL-28 melanoma was -70.2% (active).
With `COc1ccc(-c2n[nH]c(=O)c3nc(NC(=S)Nc4ccc(Oc5ccccc5)cc4)sc23)cc1`, the growth with DU-145 prostate is 102%; in the test with K-562 leukemia it was 89.3%; in the test with MALME-3M melanoma, 110%; in the test with MDA-MB-231 breast, 84%; in the test on RXF 393 renal, 104%; with SF-268 CNS, 102%. Besides, the growth in the test with SF-295 CNS was 102%; in the test with SF-539 CNS it was 105%; with UACC-257 melanoma, 79.7%; with M14 melanoma, 88.9%; in the test with HCT-15 colon, 103%; in the test with HT29 colon it was 87.6%. For the same compound, the growth with SNB-75 CNS is 80.8%; with SNB-19 CNS it was 101%; in the test on U251 CNS, 83.3%; in the test with PC-3 prostate it was 83.8%; in the test with SK-MEL-5 melanoma, 99.9%; with SK-MEL-28 melanoma, 104%.
`Cc1ccc(NC(=O)Cn2c(Br)nc3c2c(=O)n(C)c(=O)n3C)cc1`: the growth is 44.1% with DU-145 prostate; 51.6% in the test on K-562 leukemia; -36% (active) in the test on MALME-3M melanoma; -19.2% (active) in the test with MDA-MB-231 breast; -3.2% (active) in the test with RXF 393 renal; 56.1% in the test on SF-268 CNS. The growth in the test on SF-295 CNS is 0.92% (active); in the test on SF-539 CNS, 1.55% (active); in the test on UACC-257 melanoma, 62.2%; with M14 melanoma, 43.1%; in the test on HCT-15 colon, 45.8%; in the test on HT29 colon, 55.2%. The growth in the test with SNB-75 CNS is 5.65% (active); in the test with SNB-19 CNS, 50.7%; in the test on U251 CNS, 4.05% (active); with PC-3 prostate, 30.3%; in the test with SK-MEL-5 melanoma it was 25.6%; in the test on LOX IMVI melanoma it was -9.57% (active). For the same compound, the growth with SK-MEL-28 melanoma was 52%.
With `COc1ccc2[nH]cc(-c3nc(-c4c[nH]c5c(Cl)nccc45)cs3)c2c1`, the growth in the test on DU-145 prostate was 32.6%; in the test with K-562 leukemia, 19.3%; with MALME-3M melanoma it was 65.8%; in the test with MDA-MB-231 breast, 31.7%; with RXF 393 renal, 37.7%; with SF-268 CNS, 73%. Besides, the growth with SF-295 CNS was 11.9%; with SF-539 CNS, 34.9%; with UACC-257 melanoma, -48.3% (active); with M14 melanoma, -26% (active); in the test on HCT-15 colon, -16.1% (active); in the test with HT29 colon, 15.8%. Besides, the growth with SNB-75 CNS was 54.1%; with SNB-19 CNS, 63.9%; in the test on U251 CNS it was 17.5%; with PC-3 prostate, 31%; in the test on SK-MEL-5 melanoma, 55.6%; in the test with LOX IMVI melanoma, 13.2%. Besides, the growth in the test with SK-MEL-28 melanoma is 42%.
For `C=CC(=O)Nc1ccc(Nc2nccc(-c3ccc(N4CCCC4)c(C#N)c3)n2)cc1`, the growth was 36.8% in the test on DU-145 prostate; 16.6% in the test with K-562 leukemia; -41.8% (active) in the test on MALME-3M melanoma; 60.9% in the test on MDA-MB-231 breast; -54.5% (active) in the test with RXF 393 renal; 43.9% in the test with SF-268 CNS. The growth is -36.9% (active) with SF-295 CNS; 51.1% with SF-539 CNS; 39.4% with UACC-257 melanoma; 3.42% (active) with M14 melanoma; -36.7% (active) in the test on HCT-15 colon; 2.55% (active) in the test on HT29 colon. Also, the growth in the test on SNB-75 CNS was 15.4%; in the test with SNB-19 CNS it was 41.5%; in the test with U251 CNS, 5.57% (active); in the test on PC-3 prostate, 23.6%; in the test on SK-MEL-5 melanoma, 15.4%; in the test with SK-MEL-28 melanoma, -46.1% (active).
For the compound `CCOC(=O)C1=C(C)C(Cl)=N/C1=C\c1[nH]c(Cl)c(C)c1C(=O)OCC`, the growth in the test on DU-145 prostate was 111%; in the test with K-562 leukemia it was 91%; with MALME-3M melanoma, 107%; with MDA-MB-231 breast, 93%; in the test with RXF 393 renal, 115%; in the test with SF-268 CNS, 101%. Besides, the growth in the test with SF-295 CNS is 111%; in the test with SF-539 CNS it was 100%; with UACC-257 melanoma, 91.4%; with M14 melanoma it was 87.1%; in the test on HCT-15 colon, 99.1%; in the test on HT29 colon, 91.9%. Also, the growth is 84.5% in the test with SNB-75 CNS; 101% in the test on SNB-19 CNS; 94.1% in the test with U251 CNS; 96.8% in the test with SK-MEL-5 melanoma; 97.4% in the test with UACC-62 melanoma; 93.9% in the test with LOX IMVI melanoma. In the test with SK-MEL-28 melanoma, the growth is 122%.
On to `CCn1cc(CNc2ccc(C(=O)Nc3cc4cc(OC)c(OC)cc4c(C)n3)cc2)cn1`, for which the growth is 67.2% in the test with DU-145 prostate; 30.8% in the test with K-562 leukemia; 54.6% in the test on MALME-3M melanoma; 79.6% with MDA-MB-231 breast; 80.4% in the test on RXF 393 renal; 60.6% with SF-268 CNS. Further, the growth was 60.4% in the test with SF-295 CNS; 70.5% in the test with SF-539 CNS; 56.2% in the test with UACC-257 melanoma; 48.8% in the test on M14 melanoma; 26.3% in the test on HCT-15 colon; 56.6% in the test with HT29 colon. Moreover, the growth is 65.2% in the test with SNB-75 CNS; 84.1% in the test on SNB-19 CNS; 65.2% with U251 CNS; 15.3% with PC-3 prostate; 10.3% in the test with SK-MEL-5 melanoma; 46.1% in the test with LOX IMVI melanoma. In addition, the growth in the test with SK-MEL-28 melanoma is 70.5%.
Take `COc1ccccc1C(=O)Nc1cccc(NC(=O)c2ccoc2C)c1`: the growth in the test with DU-145 prostate is 53.3%; in the test with K-562 leukemia, 8.76% (active); in the test with MALME-3M melanoma, 60.4%; with MDA-MB-231 breast, 59.4%; in the test with RXF 393 renal, 50.1%; with SF-268 CNS it was 48.2%. In addition, the growth is 29.8% in the test with SF-295 CNS; 27.2% with SF-539 CNS; 33.3% in the test on UACC-257 melanoma; 13.1% in the test on M14 melanoma; 28.7% in the test with HCT-15 colon; 6.04% (active) with HT29 colon. Besides, the growth with SNB-75 CNS was 19.3%; in the test with SNB-19 CNS, 30.4%; with U251 CNS, 21.9%; with PC-3 prostate it was 30.5%; with SK-MEL-5 melanoma, 20.5%; in the test on LOX IMVI melanoma, 37.3%. Besides, in the test on SK-MEL-28 melanoma, the growth was 60.1%.

Values taken from PubChem BioAssay (NCI).
